High-throughput results as filed in PubChem.
HP1b chromo inh: blocks HP1-beta chromodomain binding to methylated histone tails. P83916. AlphaScreen HP1-beta / biotin-H3K9me3 peptide binding. Potency, µM (highest dose often 114 µM), most hits filed as inhibitors. actives 0.56% (n = 390,000). AID 540317; further: nearly all actives have a fitted effect of over 70% in size
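HP1-beta protein (50 nM final) preincubated 30 min at room temperature with biotinylated H3(1-18)K9me3 peptide (50 nM) in PBS pH 7.4, 0.01% Tween-20, then compound added for 30 min. AlphaScreen streptavidin donor/nickel chelate acceptor beads (10 ug/mL final), 30 min dark, luminescence read.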
Sfp PPTase inh: blocks B. subtilis Sfp PPTase activity; AID 1490; Potency, µM, most hits filed as inhibitors; Biochemical Sfp PPTase activity, qHTS; actives 3.5% (n = 310,000);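 further: the enzyme is Sfp with the accession as filed and its product quenches rhodamine fluorescence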
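Buffer: 50 mM Hepes-Na pH 7.6, 10 mM MgCl2, 0.01% Nonidet P-40, 0.01% BSA. Enzyme 15 nM, pre-exposed to compound 15 min; substrates then added and fluorescence change tracked over 30 min.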
PLK1 PBD inh: inhibitors of human PLK1 polo-box domain binding. actives 2.8% (n = 360,000). Plk1 PBD binding of FITC phosphopeptide, fluorescence polarization. AID 720504. P53350. Potency, µM, most hits filed as inhibitors; further: series mostly up to about 57 µM; nearly all actives have a fitted effect of over 65% in size
G9a inh: G9a (human) methyltransferase inhibition; G9a H3K9 monomethylation, AlphaScreen, 2 h; AID 504332; Potency, µM (series often up to 102 µM), most hits filed as inhibitors; Q96KQ7; actives 8.8% (n = 350,000); further: nearly all actives have a fitted effect of over 75% in size
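Chemiluminescent proximity detection of H3K9 monomethylation, read after 10 min bead incubation in the dark. Reaction: 20 nM G9a, 500 nM biotin-H3K9 peptide, 20 uM SAM cofactor, 2 h, room temperature, following 15 min enzyme-compound preincubation.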
BAZ2B block: inhibitors of human BAZ2B bromodomain; Q9UIF8; AlphaScreen BAZ2B-H3K14Ac peptide displacement; Potency, µM (top dose mostly 114 µM), most hits filed as inhibitors; actives 4.4% (n = 360,000); AID 504333; further: nearly all actives have a fitted effect of over 60% in size
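AlphaScreen displacement of biotin-H3(5-23)K14Ac peptide (50 nM final) from BAZ2B (50 nM final) in PBS pH 7.4, 0.01% Tween-20; complex preformed 30 min RT, then compounds (top 110 uM) 30 min RT, beads 20 min dark.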
JMJD2A Tudor: inhibitors of human JMJD2A Tudor domain; Potency, µM (titrated, usually from 114 µM), most hits filed as inhibitors; AlphaScreen JMJD2A-Tudor / H3K4me3 peptide binding; actives 4.4% (n = 390,000); O75164; AID 504339; further: nearly all actives have a fitted effect of over 50% in size
Target sequence (O75164 whole entry, looked up, the tested form may be a part): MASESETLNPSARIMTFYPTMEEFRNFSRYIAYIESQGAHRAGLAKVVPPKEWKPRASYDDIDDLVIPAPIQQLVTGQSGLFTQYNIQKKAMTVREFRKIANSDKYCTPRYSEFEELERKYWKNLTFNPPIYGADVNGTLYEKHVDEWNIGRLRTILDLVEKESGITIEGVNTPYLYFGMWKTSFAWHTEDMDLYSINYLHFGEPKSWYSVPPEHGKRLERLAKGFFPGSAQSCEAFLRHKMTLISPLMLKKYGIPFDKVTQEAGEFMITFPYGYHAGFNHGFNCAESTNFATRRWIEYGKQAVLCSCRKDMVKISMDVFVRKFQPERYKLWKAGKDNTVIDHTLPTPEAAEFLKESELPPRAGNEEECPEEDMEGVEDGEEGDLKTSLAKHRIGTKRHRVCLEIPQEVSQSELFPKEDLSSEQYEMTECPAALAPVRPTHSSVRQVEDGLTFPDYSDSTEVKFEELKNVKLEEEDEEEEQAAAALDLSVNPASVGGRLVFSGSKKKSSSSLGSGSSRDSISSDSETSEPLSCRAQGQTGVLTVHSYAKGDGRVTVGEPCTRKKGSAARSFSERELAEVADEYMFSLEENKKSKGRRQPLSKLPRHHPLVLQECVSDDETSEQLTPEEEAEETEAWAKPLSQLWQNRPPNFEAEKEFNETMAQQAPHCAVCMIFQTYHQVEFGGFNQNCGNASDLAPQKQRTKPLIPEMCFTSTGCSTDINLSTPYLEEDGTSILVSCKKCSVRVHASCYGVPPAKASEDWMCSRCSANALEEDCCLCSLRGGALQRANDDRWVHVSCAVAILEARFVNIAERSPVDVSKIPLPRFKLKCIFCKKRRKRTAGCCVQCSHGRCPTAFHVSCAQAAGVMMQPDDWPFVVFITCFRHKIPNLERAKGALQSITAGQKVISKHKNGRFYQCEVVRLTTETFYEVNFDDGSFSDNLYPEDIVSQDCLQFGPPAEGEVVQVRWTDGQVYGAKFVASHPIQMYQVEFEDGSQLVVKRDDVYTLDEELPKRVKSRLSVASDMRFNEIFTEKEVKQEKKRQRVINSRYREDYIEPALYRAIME
Hits are given with their value; n = inactive; u = inconclusive; x = not tested or not shown; [ ] = remark or other dose. Compounds with a hit are over-represented: about 12% of the library has one in this group of screens. The call rests on the fitted dose curve; in most records, active means well fitted curve in the direction sought with a large enough effect; inconclusive means small, poorly fitted or top-dose-only effect, or another doubt; inactive means no such curve, though single readings can be large; an effect the other way counts as inactive or inconclusive.

SMILES | HP1b chromo inh | Sfp PPTase inh | PLK1 PBD inh | G9a inh | BAZ2B block | JMJD2A Tudor
COc1ccc(CN(CC(=O)NCc2ccccc2)C(=O)CCC(=O)Nc2nccs2)cc1 | n | n | n | n | n | n
Cc1ccc(Cl)c2c1N[C@@H](c1ccc(C(=O)O)cc1)[C@H]1CC=C[C@@H]21 | n | x | x | u | u | u
O=C(CCS(=O)(=O)c1ccccc1)Nc1nnc(C(F)(F)F)s1 | n | n | n | 40µM | u | n
COc1ccc(N2CCN(C(=O)c3ccc(NC(=O)c4nsc5ccccc45)cc3)CC2)cc1 | n | x | x | 10µM | u | u
Cc1ccc(/C=N/N=C2/NC(=O)C(CC(=O)N3CCOCC3)S2)cc1 (configuration not stated) | n | 39.8µM | u | 28.2µM | u | n
CCOC(=O)c1c(NC(=O)CC)sc(C(C)=O)c1C | n | 39.8µM | 10.6µM | 25.1µM | u | n
CC(C)c1ccc(CN2CCN(S(=O)(=O)c3ccc(Cl)s3)CC2)cc1 | n | x | n | n[2.33 µM] | n | n
COc1ccc(OC)c(-c2csc(NC(=O)Cc3ccc(OC)c(OC)c3)n2)c1 | n | n | n | 50µM | u | u
CCn1c(SCc2ccccc2)nnc1C1CCN(S(=O)(=O)c2ccc(OC)cc2)CC1 | n | n | n | x | n | n
Cc1ccccc1Nc1nc(Cl)nc(NC(C)(C)C)n1 | x | x | n | x | x | x
Cc1ccc(Cn2cnc3nc4c(cc3c2=O)CC(C)CC4)cc1 (configuration not stated) | n | x | x | n | n | n
Cc1cc([N+](=O)[O-])cc([N+](=O)[O-])c1NCC(C)C | 40µM | n | n | 16µM | 13µM | 45µM
Cc1ccc(C)c(N2CCN(C(=O)CCCOc3cc(=O)n(C)c4ccccc34)CC2)c1 | n | n | n | x | u | n
COc1ccc(NC(=O)CCCc2nnc3n(CCC(C)C)c(=O)c4sccc4n23)cc1Cl | n | x | x | n | n | n
Cc1ccccc1NC(=O)COC(=O)Cc1ccsc1 | n | n | 26.7µM | n | n | n
CC[C@H](C)[C@H](N)C1=N[C@H](C(=O)N[C@@H](CC(C)C)C(=O)N[C@@H](CCC(=O)O)C(=O)N[C@@H](C(=O)N[C@H]2CCCCNC(=O)[C@@H](CC(N)=O)NC(=O)[C@@H](CC(=O)O)NC(=O)[C@@H](Cc3cnc[nH]3)NC(=O)[C@@H](Cc3ccccc3)NC(=O)[C@@H]([C@@H](C)CC)NC(=O)[C@@H](CCCN)NC2=O)[C@@H](C)CC)CS1 | x | n | x | n[21.5 µM] | x | x
COc1ccccc1-c1nc(S(=O)(=O)c2ccccc2)c(N2CCCCC2)o1 | u | u | u | 25µM | n | 79µM
C=CCn1c(-c2ccccc2[N+](=O)[O-])n[nH]c1=S | n | n | n | 16µM | u | n
Nc1ncc(Br)cc1S(=O)(=O)NCCC(=O)NC1CCCCC1 | n | n | 26.7µM | n | n | u
COc1ccc(CCNC(=O)c2ccc(CNS(=O)(=O)c3cc(C)ccc3C)cc2)cc1OC | n | n | n | 22µM | n | n
O=c1cc(Cc2ccccc2)[nH]c(=S)[nH]1 | n | n | n | u | n | u
CC1CC1C(=O)OCC(=O)Nc1ccc(N=Nc2ccccc2)cc1 (configuration not stated) | u | n | n | 35.5µM | 28.2µM | n
NC(N)=N/N=C/c1ccccc1 | n | n | n | n | n | n
CCc1ccc(Nc2nnc(SCC(=O)Nc3sccc3C(N)=O)s2)cc1 | n | n | n | 11.2µM | u | n
COC(=O)CN1CCN(C(c2ccccc2)c2ccccc2)CC1 | n | n | n | 56µM | n | n
SMILES | HP1b chromo inh | Sfp PPTase inh | PLK1 PBD inh | G9a inh | BAZ2B block | JMJD2A Tudor
OCCN1CCN(CCC=C2c3ccccc3Sc3ccc(Cl)cc32)CC1 | x | n | x | u | x | x
CCn1c2ccccc2c2nnc(N3CCN(c4cccc(Cl)c4)CC3)nc21 | n | x | x | n | u | u
CCCCc1c(-c2ccccc2OC)ncn1CCc1ccccc1Cl | x | x | n | x | x | x
COc1ccccc1N(C)S(=O)(=O)c1ccc(C(=O)N(C)Cc2ccc(Cl)s2)cc1 | n | x | n | u | n | n
CCOc1ccc2oc(=O)cc(CN3CCN(Cc4ccc(F)cc4)CC3)c2c1 | n | x | x | n | n | n
C=CCN1C(c2ccc(OCC)cc2)=CS/C1=C(\C#N)c1nnc2n1CCCCC2 | n | u | n | 3.55µM | u | u
CCc1cccc(C)c1NC(=S)NCC1CCN(c2ccc(OC)cc2)C1 (configuration not stated) | 22.4µM | n | u | 10µM | 28.2µM | 44.7µM
CCOc1ccc(NC(=O)C(=O)NCCN2CCN(S(=O)(=O)c3ccccc3)CC2)cc1 | n | n | 24µM | n | n | u
COC(=O)C1C(=O)N2CCCSC2=C(C#N)C1c1cccs1 (configuration not stated) | n | n | n | u | n | n
